# TRHR ag: TRH receptor (human) agonism. P34981. TRHR cells, calcium flux fluo-8, FDSS agonist mode. activation, % at 2 µM. 0.18% of 360,000 active. AID 493084; in the data active = activation above about 30%; also: 0% is about no effect
#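 Fluo-8-loaded TRHR cells; 10 s baseline, compound added, kinetic Ca2+ fluorescence read 1/s, agonist mode.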
# TRPV1 PAM: enhances activation of the human vanilloid receptor TRPV1; Q8NER1; TRPV1-expressing cells, Fluo-8 calcium influx, capsaicin EC20 potentiation; potentiation, % at 8.33 µM; 0.02% of 320,000 active; in the data active = potentiation above about 80%; inconclusive = between about 30% and that limit; also: 0% is about no effect
#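 Fluo-8 calcium influx in TRPV1-expressing cells, kinetic read (ex 480/em 520 nm). Compound added and read 3 min for agonist activity, followed by capsaicin at EC20 final and 2 min further read for enhancement.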
# TRHR PAM: allosteric enhancers of human TRH receptor. TRHR cells, fluo-8 calcium fluorescence, EC20 TRH enhancement. enhancement, % at 2 µM. 0.66% of 360,000 active. AID 493056; in the data active = enhancement above about 30%; also: 0% is about no effect
#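 Enhancer read-out: after compound pinning and an initial kinetic agonist-mode read, an EC20 of TRH (10 nM final) was injected and fluo-8 calcium signal (Ex 480/Em 530) followed at 1 s/cycle for 100 cycles in TRHR-expressing cells.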
# TRPV1 ag: agonists of human vanilloid receptor 1 (TRPV1); 0.19% of 320,000 active; TRPV1-expressing cells, Fluo-8 calcium influx, agonist mode; Q8NER1; activation, % at 8.33 µM; AID 540275; in the data active = activation above about 80%; inconclusive = between about 30% and that limit; also: 0% is about no effect
#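 Fluo-8 calcium influx in TRPV1-expressing cells, kinetic read (ex 480/em 520 nm). Compound added and read 3 min for agonist activity, followed by capsaicin at EC20 final and 2 min further read for enhancement.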
# TRPML1 agonist: agonists of human TRPML1 channel; Q9GZU1; 0.12% of 410,000 active; TRPML1-expressing cells, Ca2+ dye fluorescence, FDSS; activation, % (test concentration not listed); in the data active = activation above about 50%; inconclusive = mostly about 30% to 49%; also: 0% is about no effect
# Target sequence (Q9GZU1 whole entry, looked up): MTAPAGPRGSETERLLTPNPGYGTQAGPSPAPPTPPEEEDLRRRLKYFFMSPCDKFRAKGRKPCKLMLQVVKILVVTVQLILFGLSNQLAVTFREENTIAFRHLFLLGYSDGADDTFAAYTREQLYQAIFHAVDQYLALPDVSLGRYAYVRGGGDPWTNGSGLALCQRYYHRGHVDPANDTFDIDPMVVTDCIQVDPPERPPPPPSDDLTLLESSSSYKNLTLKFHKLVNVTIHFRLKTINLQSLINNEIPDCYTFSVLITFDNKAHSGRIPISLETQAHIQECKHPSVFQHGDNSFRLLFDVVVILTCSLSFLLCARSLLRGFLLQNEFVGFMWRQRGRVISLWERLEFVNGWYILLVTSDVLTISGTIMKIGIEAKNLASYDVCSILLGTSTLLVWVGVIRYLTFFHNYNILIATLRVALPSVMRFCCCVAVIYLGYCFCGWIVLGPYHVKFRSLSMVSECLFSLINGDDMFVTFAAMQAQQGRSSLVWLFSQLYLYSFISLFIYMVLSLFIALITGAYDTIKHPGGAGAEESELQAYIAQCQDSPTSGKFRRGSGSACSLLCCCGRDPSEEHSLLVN
#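 Tet-induced TRPML1-DL cells, 1,500 per well, cultured overnight, were loaded with a no-wash Ca2+ dye for 45–90 min. Calcium fluorescence was recorded on the FDSS for 110 s after compound addition, before the EC80 agonist (4 uM 54-4) was added.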
# TRPML1 blocker: blocks the human TRPML1 channel. Q9GZU1. TRPML1-inducible cells, Ca2+ dye fluorescence, FDSS; stronger effect = lower value; inhibition of EC80 agonist-evoked calcium signal. activity change, negative = inhibition, % (no concentration beside the values). 0.02% of 390,000 active; in the data active = activity change below about -50%; inconclusive = between about -30% and that limit;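 also: stimulus is agonist 54-4 at its EC80 concentration; % is scaled to controls: 0 for no effect and ±100 for the full control effect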
#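 Calcium fluorescence in TRPML1-DL cells induced overnight with Tet: a 110 s read after compound pin addition, then a 110 s antagonist read after challenge with 54-4 at 4 uM final (EC80).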
# * hit, by the source's call; ? = inconclusive; / = no result given; ! = not active in a repeat. Sampled rows, rich in hits. Any-hit rate of the full collection: about 0.99%.
SMILES,TRHR ag,TRPV1 PAM,TRHR PAM,TRPV1 ag,TRPML1 agonist,TRPML1 blocker
COc1ccc(OC)c(-c2c3cc(O)c(=O)cc-3oc3cc(O)c(O)cc23)c1,16,-7,25,14,147*,1
CCCCCCn1c(O)c(/C=C2\C=NN=C2c2ccccc2)sc1=S,-1,14,33*,-5,0,1
COc1ccc(N=CC2=C(O)CC(C)(C)CC2=O)cc1,0,-2,38*,2,-1,15
O=C(Cc1ccccc1)NCCSC1CCCCC1,-2,-17,-7,94*,1,6
COc1cc(N2CCCC2)c(OC)cc1/C=C1/NC(=S)NC1=O,71*,-3,6,?,?,-20
Cc1ccc2c(=O)cc(C(=O)Nc3cccc(C(F)(F)F)c3)oc2c1C,1,/,1,/,-1,8
Cc1c(Cl)cccc1NC(=O)Cn1c(=O)n(Cc2ccco2)c(=O)c2sc3ccccc3c21,-1,/,1,/,0,9
CCOC(=O)c1sc(-c2ccccc2)cc1NC(=O)Nc1ccccc1,2,0,3,88*,1,-10
Cc1ccc(CCNC(=O)C23CN(Cc4ccccc4)CC2C(c2cccc([N+](=O)[O-])c2)=NO3)cc1 (configuration not stated),0,17,34*,7,17,4
CC12CCC=CC1C(c1ccc(F)c(Br)c1)N(Cc1ccccc1)C2=O (configuration not stated),/,/,/,/,3,26
COc1ccc(CCNC(=S)NCc2ccc(Cl)c(Cl)c2)cc1OC,0,-1,-5,81*,1,17
COc1cccc(CNn2c(-c3cccc(C)c3)nc3ccccc3c2=O)c1,1,-6,37*,?,3,-9
C/C(=N/Nc1ccc([N+](=O)[O-])cc1)c1ccc(C)cc1C,2,-6,-5,-3,2,-13
O=C(Cc1ccccc1)NCCCNC(=O)Cc1ccccc1,/,/,/,/,0,4
Cc1cc(NC(=O)CSc2nnc(-c3ccccc3Cl)o2)no1,0,1,34*,1,-1,7
N#CC1=C(N)Oc2cc(O)c(Cl)cc2C1c1ccccc1F (configuration not stated),55*,20,8,?,?,7
CCSc1ncc(Cl)c(C(=O)N2CCN(c3ccccc3OC)CC2)n1,-1,/,-10,/,0,8
O=C(COC(=O)c1cc2c(s1)CCCC2)Nc1ccc(Cl)cn1,-1,0,-2,2,5,11
CC1CCN(S(=O)(=O)c2ccc(C(C)C)cc2)CC1,0,0,1,-2,115*,-10
CCOC(=O)CC1C(=O)NCCN1c1nc2ccc(C)cn2c(=O)c1/C=C1\SC(=S)N(CC(C)C)C1=O (configuration not stated),63*,7,-5,?,23,-8
CCN(CCNC(=O)C1CCN(S(=O)(=O)c2cccc3cccnc23)CC1)c1ccccc1,-2,8,37*,-5,0,8
O=C(COc1ccccc1C(=O)Nc1ccccc1)Nc1cccc(Cl)c1,/,/,/,/,0,/
N#CC(C#N)=Cc1ccc(NC(=O)c2ccc(Br)cc2)cc1,0,-13,0,113*,2,49
Cc1cc(C)c(C(=O)N2CCCC(Nc3ccc(C)c(C)c3)C2)o1 (configuration not stated),-2,5,2,97*,-1,-8
Cc1ccccc1C(=O)Nc1cccc(OCc2cc(=O)n3c4c(sc3n2)CCCC4)c1,-1,/,32*,/,1,6
SMILES,TRHR ag,TRPV1 PAM,TRHR PAM,TRPV1 ag,TRPML1 agonist,TRPML1 blocker
Cn1c(=O)c2c(-c3ccc(Cl)cc3)n(Cc3ccc(Cl)cc3)cc2n(C)c1=O,-1,/,6,/,1,70
CCc1ccc(NC(=O)Cn2ccn(-c3ccc(OC)cc3)c(=O)c2=O)cc1,0,/,-2,/,1,-20
COc1ccc(CNC(=O)CCc2c(C)nn(-c3ccc(N4CCCCC4)nn3)c2C)cc1,0,/,-2,/,0,-11
COc1cccc(/C=C/C(=O)Nc2ccc3[nH]c(=O)[nH]c3c2)c1,1,4,3,93*,0,44
Cc1ccc2oc(=O)c3cc(C(=O)NCCCOC(C)C)sc3c2c1,0,/,1,/,-1,-11
CN(C)S(=O)(=O)N(CC(=O)NCCSCc1cccc(Cl)c1)c1ccccc1,0,/,1,/,1,10
CCOC(=O)CC1C(=O)NCCN1c1nc2ccc(C)cn2c(=O)c1/C=C1\SC(=S)N(C(C)CC)C1=O (configuration not stated),105*,-5,13,139*,/,/
CC1(C)OC(=O)C2(Cc3ccc(Cl)cc3N3CCCCC32)C(=O)O1 (configuration not stated),/,/,/,/,-1,/
CC(=O)Nc1sc(N/N=C/c2ccccc2)nc1-c1ccc(C)cc1,-1,3,-2,4,0,18
CC(C)Oc1ccc(OCCCN2CCCCCC2)cc1,0,-4,2,0,1,27
Cc1ccc(S(=O)(=O)NNC(=O)Nc2ccc(Cl)cc2)cc1,0,-7,-6,7,1,-6
CN(C)S(=O)(=O)c1ccc2c(c1)/C(=C/c1cc3c([nH]1)CCCC3)C(=O)N2,69*,6,-2,?,?,-3
Cc1nn(CC(=O)NC2CC2)c(=O)c2cc3cc(F)ccc3n12,0,/,34*,/,0,-13
Cc1ccc(CNC(=O)Cc2c(C(=O)O)c(C)cn2C)cc1,0,/,1,/,-1,-5
N#CC1=C(N)C2=C(N3CCCCC3)CCCC2C1(C#N)C#N (configuration not stated),1,-5,3,2,2,13
CCC1SC(CC)C(=O)N(CC(=O)NCc2ccc(F)cc2)C1=O (configuration not stated),0,26,-2,24,0,12
CC(C)(O)C#Cc1ccc(C(=O)N2CCN(c3ccccc3)CC2)cc1,1,0,34*,5,1,18
CC(C)(C)c1ccc(OCc2ccc(C(=O)NN)o2)cc1,1,1,-7,123*,2,20
Cc1cccc(NC(=O)c2ccc(COc3ccccc3)o2)n1,-1,8,15,23,1,-6
CCOc1ccccc1C(=O)Nc1ccc(NC(=O)c2ccccc2)cc1,1,0,34*,-2,-1,-3
CCOC(=O)[C@H]1[C@H]2COc3ccc(OC)cc3[C@@H]2N2C(=O)c3ccc(Cl)cc3NC(=O)[C@@]12C,0,?,-5,90*,0,38
CCOC(=O)N1CCN([N+]([O-])=NOc2cc(O/N=[N+](\[O-])N(C)C)c([N+](=O)[O-])cc2[N+](=O)[O-])CC1,/,/,/,/,1,-4
